# A number with no mark means an inactive call. Results filed as inconclusive are left out. A call without a number means that no potency is given here. The source made the active and inactive calls. Unless noted, calls follow the shape of the dose curve; as a rule, active = well fitted curve in the direction sought with a large enough effect; inconclusive = small, poorly fitted or top-dose-only effect, or another doubt; inactive = no such curve, though single readings can be large; an effect the other way counts as inactive or inconclusive.
# Legend:
# [1] = molecular target: Ubiquitin carboxyl-terminal hydrolase 1 (Homo sapiens) (UniProt O94782); assay: Inhibitors of USP1/UAF1: Pilot qHTS (AID 504865); also: nearly all actives have a fitted effect of over 35% in size; also: potency is read from the fitted curve at half-maximal effect
# Chain of Ubiquitin carboxyl-terminal hydrolase 1 (Homo sapiens) (O94782 whole entry, looked up): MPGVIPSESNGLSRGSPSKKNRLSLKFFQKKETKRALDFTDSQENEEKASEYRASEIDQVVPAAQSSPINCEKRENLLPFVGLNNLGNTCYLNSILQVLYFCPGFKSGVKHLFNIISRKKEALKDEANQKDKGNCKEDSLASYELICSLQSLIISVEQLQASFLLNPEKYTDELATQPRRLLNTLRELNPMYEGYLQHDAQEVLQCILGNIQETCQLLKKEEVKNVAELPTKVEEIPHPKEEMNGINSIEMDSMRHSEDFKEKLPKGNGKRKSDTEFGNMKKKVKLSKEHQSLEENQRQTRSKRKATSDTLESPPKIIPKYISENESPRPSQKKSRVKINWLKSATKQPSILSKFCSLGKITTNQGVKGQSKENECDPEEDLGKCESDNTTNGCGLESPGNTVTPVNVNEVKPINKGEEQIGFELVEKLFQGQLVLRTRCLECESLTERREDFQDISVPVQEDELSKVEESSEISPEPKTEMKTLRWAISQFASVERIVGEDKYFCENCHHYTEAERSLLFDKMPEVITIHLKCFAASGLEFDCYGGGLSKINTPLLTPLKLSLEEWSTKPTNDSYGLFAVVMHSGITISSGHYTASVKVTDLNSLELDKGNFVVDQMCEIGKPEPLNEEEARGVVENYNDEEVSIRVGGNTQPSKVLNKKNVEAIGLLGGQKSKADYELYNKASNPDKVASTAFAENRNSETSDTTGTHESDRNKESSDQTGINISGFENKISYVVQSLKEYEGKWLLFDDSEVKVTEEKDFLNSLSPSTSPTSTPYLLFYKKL
# Procedure, shortened: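 Enzyme-free wells gave the negative control, while test wells held 1nM USP1/UAF1 preincubated with compound for 15 min at room temperature. Ub-Rho at 150nM final started the reaction, and fluorescence at 480/540 nm was recorded kinetically.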
# [2] = molecular target: DNA dC->dU-editing enzyme APOBEC-3G (Homo sapiens) (UniProt Q9HC16); assay: qHTS for inhibitors of Vif-A3G interactions: Validation (AID 588379)
# Chain of DNA dC->dU-editing enzyme APOBEC-3G (Homo sapiens) (Q9HC16 whole entry, looked up): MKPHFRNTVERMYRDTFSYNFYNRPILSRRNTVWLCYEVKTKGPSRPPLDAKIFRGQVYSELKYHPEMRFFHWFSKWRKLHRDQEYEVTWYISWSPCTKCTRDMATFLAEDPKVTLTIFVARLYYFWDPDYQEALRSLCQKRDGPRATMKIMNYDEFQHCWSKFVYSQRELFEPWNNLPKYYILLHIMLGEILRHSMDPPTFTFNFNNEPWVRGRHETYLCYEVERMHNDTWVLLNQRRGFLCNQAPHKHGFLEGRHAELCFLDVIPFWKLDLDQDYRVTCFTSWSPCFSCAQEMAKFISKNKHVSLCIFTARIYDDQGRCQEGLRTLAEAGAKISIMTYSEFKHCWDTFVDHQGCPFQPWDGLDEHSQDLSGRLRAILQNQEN
# Procedure, shortened: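 HeLa cells stably expressing Vif and A3G-eYFP, 700 cells/well, incubated overnight at 37 deg C, then exposed to compound overnight at 37 deg C. Inhibition of Vif-mediated degradation read as increased yellow fluorescence (Ex 488/Em 500-530) by laser-scanning cytometry.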
# [3] = molecular target: Phosphoglycerate kinase, glycosomal (Trypanosoma brucei brucei) (UniProt P07378); assay: qHTS Validation Assay to Find Inhibitors of Phosphoglycerate Kinase (AID 504547)
# Chain of Phosphoglycerate kinase, glycosomal (Trypanosoma brucei brucei) (P07378 whole entry, looked up): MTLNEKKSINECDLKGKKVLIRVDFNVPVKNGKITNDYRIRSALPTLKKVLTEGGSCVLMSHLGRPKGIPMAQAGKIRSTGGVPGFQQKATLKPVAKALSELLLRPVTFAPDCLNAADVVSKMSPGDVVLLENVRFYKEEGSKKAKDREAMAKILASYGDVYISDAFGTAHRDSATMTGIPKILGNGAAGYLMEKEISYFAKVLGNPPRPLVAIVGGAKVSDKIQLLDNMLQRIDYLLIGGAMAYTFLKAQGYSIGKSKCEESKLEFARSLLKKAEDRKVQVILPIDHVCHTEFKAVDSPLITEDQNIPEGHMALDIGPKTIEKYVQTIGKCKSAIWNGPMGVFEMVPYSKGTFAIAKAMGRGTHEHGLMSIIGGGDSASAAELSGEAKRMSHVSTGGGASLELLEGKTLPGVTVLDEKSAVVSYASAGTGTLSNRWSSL
# Procedure, shortened: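 PGK activity was coupled to GAPDH (100nM final), which generates the unstable substrate 1,3-bisphosphoglycerate in-well. Reactions ran 60 minutes at room temperature in 100mM TEA pH 7.6, 5mM MgCl2, 0.01% Tween-20, then Kinase-Glo Plus luminescence was read.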
# [4] = qHTS for Inhibitors of ATXN expression: Validation of Cytotoxic Assay (AID 588349); also: potency is read from the fitted curve at half-maximal effect
# Procedure, shortened: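 HEK293 cells treated with titrated compound for 72 hr at 37 degrees C; viability read as intracellular ATP by CellTiter Glo luminescence.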
# [5] = qHTS for Inhibitors of ATXN expression: Validation (AID 588378); also: nearly all actives have a fitted effect of over 75% in size; also: potency is read from the fitted curve at half-maximal effect
# Procedure, shortened: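 After a 2 h attachment and 24 h compound incubation, HEK293-ATXN2-FFLuc wells are read for fluorescence at 405 nm excitation/525 nm emission as a viability measure, then for Bright-Glo luminescence reflecting ATXN2 expression.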
# [6] = molecular target: phosphoglycerate mutase (Leishmania major) (UniProt Q4Q090); assay: qHTS Validation Assay to Find Inhibitors of Phosphoglycerate Mutase (AID 504548);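 also: end-point luminescence from Kinase-GloPlus after the PGAM reaction; series mostly up to about 58 µM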
# Chain of phosphoglycerate mutase (Leishmania major) (Q4Q090 1-553): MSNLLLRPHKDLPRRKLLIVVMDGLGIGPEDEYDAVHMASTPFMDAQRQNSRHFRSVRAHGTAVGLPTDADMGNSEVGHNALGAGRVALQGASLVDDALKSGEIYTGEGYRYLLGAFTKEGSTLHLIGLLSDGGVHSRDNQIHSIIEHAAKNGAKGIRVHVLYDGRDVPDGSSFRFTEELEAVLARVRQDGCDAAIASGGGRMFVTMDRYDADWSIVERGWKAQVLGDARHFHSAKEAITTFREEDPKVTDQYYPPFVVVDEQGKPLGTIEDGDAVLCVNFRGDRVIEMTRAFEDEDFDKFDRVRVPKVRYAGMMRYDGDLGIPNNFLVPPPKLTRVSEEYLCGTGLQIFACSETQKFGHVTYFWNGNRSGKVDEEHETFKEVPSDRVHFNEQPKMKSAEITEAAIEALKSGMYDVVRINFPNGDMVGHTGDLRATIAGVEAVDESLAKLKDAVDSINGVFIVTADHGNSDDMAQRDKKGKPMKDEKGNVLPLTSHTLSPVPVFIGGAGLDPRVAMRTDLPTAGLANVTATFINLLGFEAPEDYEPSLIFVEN
# Procedure, shortened: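 Inhibition of L. major PGAM was assessed by Kinase-GloPlus luminescence following a 45-minute room-temperature reaction with enzyme at 1.25nM final.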
# [7] = molecular target: Estrogen receptor (Homo sapiens) (UniProt P03372); assay: qHTS assay for small molecule antagonists of estrogen receptor alpha signaling (AID 588513; active = well fitted curve in the direction sought with a large enough effect in the signal ratio, with a control signal flat, not every such curve was filed as active; the % refers to the signal ratio)
# Chain of Estrogen receptor (Homo sapiens) (P03372 whole entry, looked up): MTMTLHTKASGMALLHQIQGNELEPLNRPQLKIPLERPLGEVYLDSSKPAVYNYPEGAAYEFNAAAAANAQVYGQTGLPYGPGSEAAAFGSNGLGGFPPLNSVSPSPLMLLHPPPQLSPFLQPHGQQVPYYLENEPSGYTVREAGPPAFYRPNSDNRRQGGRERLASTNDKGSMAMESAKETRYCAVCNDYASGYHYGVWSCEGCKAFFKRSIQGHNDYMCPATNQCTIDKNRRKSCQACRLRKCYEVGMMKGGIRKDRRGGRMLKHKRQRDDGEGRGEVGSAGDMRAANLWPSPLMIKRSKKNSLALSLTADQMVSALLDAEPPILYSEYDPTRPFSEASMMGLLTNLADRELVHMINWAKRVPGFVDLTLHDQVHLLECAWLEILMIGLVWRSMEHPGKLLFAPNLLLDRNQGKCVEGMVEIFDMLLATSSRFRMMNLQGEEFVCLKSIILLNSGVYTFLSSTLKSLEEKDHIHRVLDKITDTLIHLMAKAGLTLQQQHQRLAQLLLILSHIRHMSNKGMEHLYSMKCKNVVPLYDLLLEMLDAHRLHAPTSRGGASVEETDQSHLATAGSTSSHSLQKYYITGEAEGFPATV
# Procedure, shortened: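 Antagonist-mode qHTS in ER-alpha-UAS-bla HEK 293 cells: compound titration, 0.5nM estradiol for 18 h, CCF4 fluorescence, Hill-derived IC50.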
# [8] = molecular target: Androgen receptor (Homo sapiens) (UniProt P10275); assay: qHTS assay for small molecule agonists of androgen receptor signaling (AID 588515; active = well fitted curve in the direction sought with a large enough effect in the signal ratio, with a control signal flat; the % refers to the signal ratio); details: AR-UAS-bla HEK293, beta-lactamase ratio, agonist 16 h; active compounds read high
# Chain of Androgen receptor (Homo sapiens) (P10275 whole entry, looked up): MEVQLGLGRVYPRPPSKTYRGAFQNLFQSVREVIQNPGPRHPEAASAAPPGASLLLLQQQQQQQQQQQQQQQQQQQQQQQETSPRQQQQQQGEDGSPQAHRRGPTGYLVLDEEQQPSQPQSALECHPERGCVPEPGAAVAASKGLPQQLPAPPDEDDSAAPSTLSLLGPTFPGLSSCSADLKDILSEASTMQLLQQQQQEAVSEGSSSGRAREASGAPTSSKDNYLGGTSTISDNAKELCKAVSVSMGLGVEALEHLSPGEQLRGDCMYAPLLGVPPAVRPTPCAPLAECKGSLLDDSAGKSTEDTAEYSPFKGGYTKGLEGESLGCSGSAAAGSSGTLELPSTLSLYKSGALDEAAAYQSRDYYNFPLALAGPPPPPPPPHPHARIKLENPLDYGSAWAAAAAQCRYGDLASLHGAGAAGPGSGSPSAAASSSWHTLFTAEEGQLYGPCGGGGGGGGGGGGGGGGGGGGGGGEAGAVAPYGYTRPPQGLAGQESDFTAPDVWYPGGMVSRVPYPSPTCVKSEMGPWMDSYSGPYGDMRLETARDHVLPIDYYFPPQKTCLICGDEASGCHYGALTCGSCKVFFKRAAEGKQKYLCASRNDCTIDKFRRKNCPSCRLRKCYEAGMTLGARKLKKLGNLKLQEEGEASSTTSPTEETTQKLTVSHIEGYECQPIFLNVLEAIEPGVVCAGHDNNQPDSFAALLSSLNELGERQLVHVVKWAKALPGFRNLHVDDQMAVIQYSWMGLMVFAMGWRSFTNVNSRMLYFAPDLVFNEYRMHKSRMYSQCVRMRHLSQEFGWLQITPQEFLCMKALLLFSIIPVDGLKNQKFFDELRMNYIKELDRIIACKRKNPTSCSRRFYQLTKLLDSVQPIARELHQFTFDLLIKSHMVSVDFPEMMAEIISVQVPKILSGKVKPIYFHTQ
# Procedure, shortened: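 EC50 and efficacy came from Hill fits of titrations (up to 92 uM) normalized to 30 nM R1881 as 100% and DMSO as 0%. Compound exposure was 16 h at 37 C on AR-UAS-bla HEK293 cells, with a 405/460/530 nm CCF4 fluorescence read.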
# [9] = molecular target: Androgen receptor (Homo sapiens) (UniProt P10275); assay: qHTS assay for small molecule antagonists of androgen receptor signaling (AID 588516; active = well fitted curve in the direction sought with a large enough effect in the signal ratio, with a control signal flat, not every such curve was filed as active; the % refers to the signal ratio)
# Procedure, shortened: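 Compounds tested in titration against 10 nM R1881 in AR-responsive bla reporter HEK 293 cells; CCF4 fluorescence (460/530 nm) after 16 h exposure gave IC50 and efficacy.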
# [10] = molecular target: Estrogen receptor (Homo sapiens) (UniProt P03372); assay: qHTS assay for small molecule agonists of estrogen receptor alpha signaling (AID 588514; calls by dose curve; also: nearly all actives have a fitted effect of over 70% in size)
# Procedure, shortened: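 ER-alpha-UAS-bla GripTite HEK293 cells, 5000/well in 2% charcoal/dextran-stripped FBS medium, treated with compound titrations 18 h at 37 C. CCF4 beta-lactamase read by fluorescence after 2 h RT; normalised to 20 nM 17-beta-estradiol (100%) and DMSO (0%), Hill fit for EC50 and efficacy.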
smiles,measurement,setting,value
O=C(O)Cc1cccc2ccccc12,Potency,[1],inactive
COc1cc2ncnc(Nc3ccc(F)c(Cl)c3)c2cc1OCCCN1CCOCC1,Potency,[1],inactive
COc1ccc(-c2coc3cc(O)ccc3c2=O)cc1,outcome,[2],inactive
COc1ccc(C2Sc3ccccc3N(CCN(C)C)C(=O)C2OC(C)=O)cc1 (stereo unspecified),Potency,[1],inactive
COc1ccc2c3c1OC1C[C@@H](O)C=C[C@@]31CCN(C)C2 (stereo partly specified),Potency,[1],inactive
same,outcome,[2],inactive
O=c1cc(-c2ccc(O)cc2)oc2cc(O)cc(O)c12,outcome,[3],inactive
same,Potency,[1],inactive
same,Potency,[4],inactive
same,Potency,[5],inactive
same,outcome,[2],inactive
CCCCCCCCCCCC1=C(O)C(=O)C=C(O)C1=O,outcome,[2],inactive
C[N+](C)(C)CC(=O)O,outcome,[3],inactive
same,outcome,[6],inactive
same,Potency,[4],inactive
same,Potency,[5],inactive
Nc1ncnc2c1ncn2[C@@H]1O[C@@H](CO)[C@H](O)[C@H]1O,Potency,[1],inactive
C[C@@H](O)[C@H]1C(=O)N2C(C(=O)O)=C(S[C@@H]3CN[C@H](C(=O)N(C)C)C3)[C@H](C)[C@H]12,Potency,[1],inactive
O=C(O)c1cc(O)c2c(c1)C(=O)c1cccc(O)c1C2=O,outcome,[2],inactive
same,Potency,[7],inactive
O=C(O)c1cc(-c2ccccc2)nc2ccccc12,Potency,[1],inactive
same,activation,[8],-15.7%
same,outcome,[9],inactive
O=c1cc(-c2ccccc2)oc2cc(O)c(O)c(O)c12,outcome,[2],inactive
O=C(O)c1c(Cl)c(Cl)c(Cl)c(Cl)c1-c1c2cc(I)c(=O)c(I)c-2oc2c(I)c(O)c(I)cc12,Potency,[1],20 µM (active)
O=c1c(O)c(-c2ccc(O)cc2)oc2cc(O)cc(O)c12,outcome,[2],inactive
CCN(CC)CCNC(=O)c1ccc(N)cc1,outcome,[3],inactive
same,outcome,[6],inactive
same,Potency,[4],inactive
same,Potency,[5],inactive
Cc1cnc(C(=O)O)c[n+]1[O-],Potency,[1],inactive
O=c1cc(-c2ccccc2)oc2cc(O)cc(O)c12,Potency,[1],inactive
same,outcome,[2],inactive
COc1ccc(Cc2nccc3cc(OC)c(OC)cc23)cc1OC,outcome,[3],inactive
same,outcome,[6],inactive
same,Potency,[4],inactive
same,Potency,[5],inactive
same,outcome,[2],inactive
CC(C)[C@H](CO)Nc1nc(Nc2ccc(C(=O)O)c(Cl)c2)c2ncn(C(C)C)c2n1,Potency,[1],inactive
same,outcome,[2],inactive
O=c1[nH]cnc2c1ncn2[C@H]1CC[C@@H](CO)O1,Potency,[1],inactive
same,Potency,[7],inactive
same,outcome,[10],inactive
CC1(C)O[C@H]2C[C@@H]3[C@H]4CCC5=CC(=O)C=C[C@]5(C)[C@@]4(F)[C@@H](O)C[C@]3(C)[C@]2(C(=O)CO)O1,Potency,[1],inactive
CCOC(=O)O[C@]1(C(=O)OCCl)CC[C@@H]2[C@H]3CCC4=CC(=O)C=C[C@]4(C)[C@@H]3[C@@H](O)C[C@@]21C,Potency,[1],inactive
COCCCCC(=NOCCN)c1ccc(C(F)(F)F)cc1,Potency,[1],inactive
same,outcome,[2],inactive
CS(=O)c1ccc(-c2nc(-c3ccc(F)cc3)c(-c3ccncc3)[nH]2)cc1 (stereo unspecified),outcome,[2],inactive
CC1(C)CCC2=C(O1)c1ccccc1C(=O)C2=O,outcome,[6],inactive
same,Potency,[1],5.01 µM (active)
same,Potency,[4],22.4 µM (active)
same,Potency,[5],22.4 µM (active)
Clc1ccc(Cn2c(CN3CCCC3)nc3ccccc32)cc1,outcome,[3],inactive
same,outcome,[6],inactive
same,Potency,[4],inactive
same,Potency,[5],inactive

# Source: PubChem BioAssay (NCATS)
